Screens as filed in PubChem BioAssay.
The list is not random: actives were taken first. Their share in the collection is about 12%.
USP17 block – blocks human USP17 ubiquitin-rhodamine cleavage | purified USP17, Ub-rhodamine cleavage fluorescence, 3 h | inhibition, % at 50 µM | actives 6.5% (n = 47,000)
OTUD3 inh – human OTUD3 deubiquitinase inhibition | purified OTUD3, Ub-rhodamine fluorescence, 2 h | inhibition, % at 25 µM | actives 0.7% (n = 47,000) | AID 1645858
Target sequence (Q5T2D3 whole entry, looked up): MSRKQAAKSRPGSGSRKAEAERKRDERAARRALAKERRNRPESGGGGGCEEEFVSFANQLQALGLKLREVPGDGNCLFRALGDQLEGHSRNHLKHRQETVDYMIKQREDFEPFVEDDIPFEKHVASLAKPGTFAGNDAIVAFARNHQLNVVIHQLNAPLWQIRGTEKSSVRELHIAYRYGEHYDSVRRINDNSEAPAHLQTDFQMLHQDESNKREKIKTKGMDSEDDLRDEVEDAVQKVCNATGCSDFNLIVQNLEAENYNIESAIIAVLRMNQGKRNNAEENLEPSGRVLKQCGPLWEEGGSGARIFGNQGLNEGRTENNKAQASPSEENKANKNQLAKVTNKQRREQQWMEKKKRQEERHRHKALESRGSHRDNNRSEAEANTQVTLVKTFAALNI
USP30 block – blocks human USP30 ubiquitin-rhodamine cleavage. Q70CQ3. purified USP30, Ub-rhodamine cleavage fluorescence. inhibition, % at 25 µM. actives 5.3% (n = 47,000). AID 1645860
USP28 block – inhibitors of human USP28 deubiquitinase | Q96RU2 | actives 3% (n = 47,000) | AID 1645857 | inhibition, % at 25 µM | purified USP28, Ub-rhodamine cleavage fluorescence, 30 min
Active calls of the source: *; i = inactive; · = no result given. Rule as the data show it: active = inhibition above about 30%; inactive = the rest.

SMILES | USP17 block | OTUD3 inh | USP30 block | USP28 block
COc1cccc(NC(=O)CCC(=O)Nc2ccc3nc(N4CCN(C)CC4)cc(C)c3c2)c1 | -5 | 4 | 0 | -1
Cc1ccc(C(=O)NCCc2nc(-c3ccc4c(c3)OCO4)n[nH]2)cc1F | 47* | 8 | 69* | 16
O=C(/C=C/c1ccc(F)cc1)N1CCc2ccccc2C1 | 62* | 17 | 1 | 28
CC(C)(C)c1cc(NC(=O)C2CCCO2)no1 (stereo unspecified) | -3 | -11 | -13 | -9
COc1ccccc1N(C)S(=O)(=O)c1ccc(C(=O)Nc2cccc(C(C)=O)c2)cc1 | -43 | 1 | 0 | 27
CN(C)c1ccc(NC(=O)CSc2nnc(-c3ccc(S(=O)(=O)N4CCOCC4)cc3)n2C)cc1 | 1 | -11 | 45* | 7
COc1ccc(/C=C/C(=O)Nc2ccc(C)cn2)cc1 | 70* | 1 | · | ·
O=C(Cc1ccc(-c2ccccc2)cc1)Nc1ccc(F)cc1 | 0 | -5 | 3 | -1
COc1ccc(Cc2noc(C3(c4ccc(F)cc4)CCOCC3)n2)cc1 | 9 | 19 | -1 | 8
CCCCCCCc1cc(OC(=O)c2c(CCCCCCC)cc(O)cc2O[C@@H]2O[C@H](CO)[C@@H](O)[C@H](O)[C@H]2O)cc(O)c1C(=O)O | 102* | 102* | 110* | 102*
OC(/C=C/c1c[nH]c2ccccc12)C(F)(F)F (stereo unspecified) | -12 | -22 | -63 | -20
Cc1ccc(NC(=O)Cc2ccc(-c3ccccc3)cc2)c(C)c1 | 6 | 4 | 18 | 3
COc1cc(NCc2nc3scc(-c4ccccc4)c3c(=O)[nH]2)cc(OC)c1 | -4 | -17 | -55 | -16
COc1ccc(C(=O)CSc2nnc3n(Cc4ccc(C)cc4)c(=O)c4ccccc4n23)cc1OC | 25 | 13 | 45* | 16
Cc1cc2c3c([nH]c2cc1S(=O)(=O)NCc1ccc2c(c1)OCO2)CCCC3=O | 0 | 13 | -39 | 31*
COc1ccc(-c2nc3sccn3c2Nc2ccc3c(c2)OCCO3)cc1 | 10 | 4 | 13 | 26
Cc1nc(N2CCCC2)ncc1-c1cc(=O)[nH]c(NCCc2ccccc2)n1 | 50* | 5 | 64* | 5
CC(=O)Nc1ccc(NC(=O)N[C@H]2C[C@H]3CN(C)c4ccccc4CN3C2)cc1 | -2 | -8 | -31 | 31*
CCOc1ccc(Nc2cc(C(=O)NCCc3ccccc3)c3ccccc3n2)cc1 | 56* | -4 | 12 | -10
CCOC(=O)c1ccc(NC(=O)C2CCCN(S(=O)(=O)N3CCCCCC3)C2)cc1 (stereo unspecified) | 41* | 7 | 15 | -6
Cc1cc(Br)c(C(C)C)c(Br)c1OC(=O)c1ccco1 | 4 | 2 | -11 | 48*
O=C(CCc1nnc2n(Cc3ccccc3Cl)c(=O)c3ccccc3n12)NCc1ccccn1 | 45* | 13 | 65* | 36*
Cc1cccc(OCC(=O)Nc2ccc3c(c2)NC(=O)CO3)c1 | 41* | 6 | 12 | 4
CC1=C(C(=O)NCc2ccccc2)C(c2cccc(F)c2)n2ncnc2N1 (stereo unspecified) | 11 | 13 | 33* | 8
COc1ccc(Oc2nc(F)c(Cl)c3c2N(CC2CCCO2)CCS3(=O)=O)cc1 (stereo unspecified) | 33* | 6 | -51 | 17
SMILES | USP17 block | OTUD3 inh | USP30 block | USP28 block
O=S(=O)(c1ccc(Cl)cc1)N1CCN(Cc2nnnn2-c2ccc(F)cc2)CC1 | -9 | -5 | 0 | -1
O=C(Cn1c(=O)c2cccnc2n(-c2ccccc2)c1=O)Nc1ccccc1F | -76 | -121 | i | -208
Nc1ccccc1-c1nnc(SCC(=O)c2ccccc2)o1 | 16 | 15 | 33* | 15
N#Cc1cccc(C(=O)NCc2noc(Cc3ccccc3)n2)c1 | -23 | -7 | 0 | 0
CCOC(=O)c1c(C)oc2ccc(N(C(=O)c3ccncc3)S(=O)(=O)c3ccc(OCC)cc3)cc12 | -17 | -12 | -12 | 38*
COC(=O)c1ccc(Nc2cc(C)nc3cc(C(F)(F)F)ccc23)cc1 | 64* | 5 | 66* | 25
CCc1nc(SCC(=O)Nc2cc(OC)ccc2OC)c2oc3ccccc3c2n1 | 16 | 16 | 13 | 8
COc1cccc(CNC(=O)[C@H](C)NC(=O)N2CCn3c2nc2ccccc23)c1 | -22 | -10 | -1 | -7
Cc1ccc(C)c(Nc2nc(NCc3ccccc3)c3ccccc3n2)c1 | 51* | 33* | 82* | 61*
O=C(COc1ccccc1)Nc1cnc(-c2ccccc2)nc1 | 44* | -4 | -23 | -11
COc1ccc(-c2nc(-c3cc(OC)c(OC)c(OC)c3)no2)cc1 | 5 | -4 | 9 | -7
Cc1oc(C2CC2)cc1C(=O)N1CCC2(CC1)CC1(CO2)Nc2ccccc2-n2cccc21 (stereo unspecified) | 71* | 2 | -5 | 17
COc1cc2cc(CN(Cc3cccnc3)C(=O)Nc3ccc(Cl)cc3)c(=O)[nH]c2cc1OC | 11 | -16 | 40* | -13
CC(C)Oc1ccc(C2CNCCN2Cc2cnc[nH]2)cc1 (stereo unspecified) | 9 | 14 | 23 | 2
Cc1cccc(NC(=O)c2ccc(N3CCCC3)nn2)n1 | -3 | 0 | 5 | 11
CCOc1cccc(C(=O)Nc2nc(-c3ccc(OCC)c(OC)c3)ns2)c1 | 18 | 12 | 6 | 4
O=S(=O)(Nc1cc(-c2ccncc2)no1)c1ccc(F)c(F)c1 | · | -9 | -26 | -8
COc1ccc(C(=O)Nc2cc(-c3ccccn3)no2)c(OC)c1 | 33* | 10 | 10 | 5
O=C(CN(CC(=O)NCc1ccccc1Cl)c1nc2ccccc2s1)NCc1ccccc1Cl | 15 | 14 | 19 | 10
O=C(Nc1ccc(-c2ccc(N3CCOCC3)nn2)cc1)c1ccccc1Cl | 1 | -8 | -14 | -5
O=C(c1cc(-c2ccc(Cl)cc2)n[nH]1)N1CCN(c2ccc(F)cc2)CC1 | 3 | 0 | 6 | -2
CN1CC2CN(Cc3ccccc3)CCN2Cc2ccccc21 (stereo unspecified) | -120 | -88 | -470 | -122
CC1=C(c2ccc(F)cc2)S(=O)(=O)NC1=NCC(=O)Nc1ccc(F)cc1F | 36* | 1 | 54* | 2
Cc1ccc(Cn2cc(-c3noc(-c4ccncc4)n3)nn2)cc1 | 79* | 11 | 26 | 8
O=C(NC1CCCC1)c1ccc2c(=O)n(CCc3ccccc3)c(=O)[nH]c2c1 | 15 | -5 | -3 | -5
O=C(Nc1ccccc1Cl)N(Cc1cc2cc3c(cc2[nH]c1=O)OCCO3)C1CCCCC1 | 52* | 8 | -6 | 11
COc1cccc(NC(=O)Nc2ccc(NC(C)=O)cc2)c1 | 22 | -7 | -3 | 51*
CC(C)Cc1nc2sc3c(SCC(=O)N(c4ccccc4)c4ccccc4)ncnc3c2c2c1CCC2 | 6 | 15 | 30 | 10
CN1CCC(N(C(=O)c2ccco2)C2CCN(CCc3ccccc3)CC2)CC1 | -41 | -25 | -61 | -33
